# Compounds with a hit are over-represented: about 10% of the library has one in this group of screens.
# SW480 rereplic: induces DNA re-replication in SW480 colon adenocarcinoma cells; AID 624297; Potency, µM (doses to about 46.1 µM), without a hit: top-dose re-replication activation, usual class: activators; SW480 DNA re-replication, Hoechst DNA content imaging, 48 h; 340,000 compounds, 1.8% hits; further: % of control where 0% means no effect; nearly all actives have a fitted effect of over 55% in size
#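 First, 250 cells per well were seeded. Next, compound or vehicle (23 nL) was pinned in, plates sat 48 hr at 37 C. Finally Hoechst was added for 40 min before fluorescence scanning.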
# Gal4-VP16 FLuc: counter-screen for ROR gamma inhibitors: Gal4-VP16 reporter. Drosophila S2 Gal4-VP16 UAS-luciferase, luminescence, 20 h. Potency, µM (series often up to 53.6 µM), inactives show at the top dose activity, negative = inhibition, most hits filed as inhibitors. 310,000 compounds, 3.5% hits. AID 2546;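 further: Gal4-VP16 expression switched on by copper sulfate through the metallothionein promoter; on the % scale 0 is the no-effect control and ±100 the full control effect; nearly all actives have a fitted effect of over 50% in size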
# MCF10A rereplic: induces DNA re-replication in MCF 10a normal breast cells; MCF 10A DNA re-replication, Hoechst nuclear intensity, 48 h; Potency, µM (top dose mostly 46.1 µM), without a hit: top-dose activity, positive = re-replication, actives largely listed as activators; 350,000 compounds, 2.9% hits; further: % of control where 0% means no effect; nearly all actives have a fitted effect of over 50% in size
# RORg inh: inhibitors of mouse ROR gamma transcriptional activity | Potency, µM (doses to about 53.6 µM), without a hit: at the highest dose activity change, negative = inhibition, usual class: inhibitors | AID 2551 | P51450 | 310,000 compounds, 5.4% hits | Drosophila S2 Gal4-RORgamma UAS-luciferase reporter, 20 h; further: on the % scale 0 is the no-effect control and ±100 the full control effect; nearly all actives have a fitted effect of over 60% in size
# Target sequence (P51450 whole entry, looked up, the tested form may be a part): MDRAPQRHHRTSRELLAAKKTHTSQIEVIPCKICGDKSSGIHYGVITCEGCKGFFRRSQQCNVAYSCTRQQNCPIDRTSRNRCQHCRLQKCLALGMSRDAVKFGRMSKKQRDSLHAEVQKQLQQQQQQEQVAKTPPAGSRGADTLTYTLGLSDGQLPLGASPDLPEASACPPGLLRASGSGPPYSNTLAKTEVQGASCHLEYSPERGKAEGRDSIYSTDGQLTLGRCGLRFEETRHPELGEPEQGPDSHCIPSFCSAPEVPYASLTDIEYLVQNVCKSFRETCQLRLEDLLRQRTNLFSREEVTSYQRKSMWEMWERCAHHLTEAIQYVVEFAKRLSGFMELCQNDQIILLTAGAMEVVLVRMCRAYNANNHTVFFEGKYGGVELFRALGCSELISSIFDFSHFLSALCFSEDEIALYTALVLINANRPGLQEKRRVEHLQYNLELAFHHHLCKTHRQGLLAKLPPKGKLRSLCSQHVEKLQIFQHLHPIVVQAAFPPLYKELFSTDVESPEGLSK
#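 Drosophila S2 cells stably expressing Gal4-DBD/mouse RORγ fusion under metallothionein promoter plus UAS-luciferase; compound 1 h, then 700 uM CuSO4 induction for 20 h at ambient temperature; inhibition read as reduced luminescence.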
# ELG1 repair inh: inhibitors of ELG1-dependent DNA repair in HEK293T cells | HEK293T ELG1-luciferase reporter, luminescence, 16 h; DNA damage induced by 5-fluorouridine | Potency, µM (doses to about 46.1 µM), for the others: at the highest dose activity change, negative = inhibition, actives largely listed as inhibitors | 330,000 compounds, 2.3% hits | AID 504467; further: on the % scale 0 is the no-effect control and ±100 the full control effect; nearly all actives have a fitted effect of over 55% in size
#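 Quantitative HTS, concentration-response format. 2,000 cells/well co-treated with 5-fluorouridine and compound, 16 hr in 5% CO2 at 37 °C; ONE-Glo luminescence read after 30 min.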
# * hit, by the source's call; ? = inconclusive; nt = no result shown; [ ] = another dose, or the depositor's remark. The call rests on the fitted dose curve; in most records, active means well fitted curve in the direction sought with a large enough effect; inconclusive means small, poorly fitted or top-dose-only effect, or another doubt; inactive means no such curve, though single readings can be large; an effect the other way counts as inactive or inconclusive. Potency means the concentration at half of the fitted maximal effect.
SMILES,SW480 rereplic,Gal4-VP16 FLuc,MCF10A rereplic,RORg inh,ELG1 repair inh
O=C(Cc1ccccc1)NNC(=S)NC(=O)c1cccs1,?,1.8%,9.6%,?,1.5%
COc1ccc(C(=O)N2CCN(c3ccccc3)CC2)cc1S(=O)(=O)N1CCCC1,?,6.0%,13.0%,-4.4%,-2.7%
Cc1ccc(NC(=S)NNC(=O)c2ccccc2OC(F)F)cc1,16.4µM*,-14.0%,-4.4%,?,0.7%
COc1cccc(S(=O)(=O)Nc2ccc(C(=O)N3CCN(C(=O)c4ccco4)CC3)cc2)c1,-4.9%,?,-16.0%,?,18.4µM*
O=C(C1CCN(c2ncnc3c2sc2cccc(F)c23)CC1)N1CCOCC1,-12.8%,-26.8%,-13.5%,-5.9%,-21.9%
CSCC[C@H](NC(=O)[C@H](CO)NC(=O)[C@H](Cc1ccc(O)cc1)NC(=O)[C@@H](N)CO)C(=O)N[C@@H](CCC(=O)O)C(=O)N[C@@H](Cc1cnc[nH]1)C(=O)N[C@@H](Cc1ccccc1)C(=O)N[C@@H](CCCNC(=N)N)C(=O)N[C@@H](Cc1c[nH]c2ccccc12)C(=O)NCC(=O)N[C@@H](CCCCN)C(=O)N1CCC[C@H]1C(=O)N[C@H](C(=O)NCC(=O)N[C@@H](CCCCN)C(=O)N[C@@H](CCCCN)C(=O)N[C@@H](CCCNC(=N)N)C(=O)N[C@@H](CCCNC(=N)N)C(=O)N1CCC[C@H]1C(=O)N[C@H](C(=O)N[C@@H](CCCCN)C(=O)N[C@H](C(=O)N[C@@H](Cc1ccc(O)cc1)C(=O)N1CCC[C@H]1C(=O)N[C@@H](CC(N)=O)C(=O)NCC(=O)N[C@@H](C)C(=O)N[C@@H](CCC(=O)O)C(=O)N[C@@H](CC(=O)O)C(=O)N[C@@H](CCC(=O)O)C(=O)N[C@@H](CO)C(=O)N[C@@H](C)C(=O)N[C@@H](CCC(=O)O)C(=O)N[C@@H](C)C(=O)N[C@@H](Cc1ccccc1)C(=O)N1CCC[C@H]1C(=O)N[C@@H](CC(C)C)C(=O)N[C@@H](CCC(=O)O)C(=O)N[C@@H](Cc1ccccc1)C(=O)O)C(C)C)C(C)C)C(C)C,nt,-0.1%,nt,0.7%,nt
COc1ccc(C(=O)NC(=S)N2CCOCC2)cc1Br,-0.7%,1.12µM*,-2.3%,1.26µM*,18.2%
O=C(O)Cn1c2ccccc2c2n[nH]c(=S)nc21,5.0%,8.6%,0.9%,-34.9%[1.91 µM],-25.6%
Cc1ccc(NC(=O)c2cc(-c3ccc4c(c3)OCO4)on2)cc1C,11.2%,-5.9%,8.0%,0.1%,?
CCN1C(=O)[C@H]2[C@@H](c3ccc(-c4cccc(Cl)c4)cc3)N[C@@](CC(C)C)(C(=O)OC)[C@H]2C1=O,3.1%,nt,-9.3%,nt,13.6%
COc1ccc(CCN(C)Cc2ccc(OC)c(OCc3ccccc3)c2)cc1OC,?,9.9%,23.0%,16.0%,-25.4%
COc1ccc(NC(=S)N/N=C/c2ccc(F)c(F)c2)cc1,?,5.01µM*,?,3.16µM*,22.9%
COC(=O)c1ccccc1NC(=O)CSc1nnc(-c2cccnc2)n1N,2.0%,-18.0%,0.9%,10.0%,-13.1%
O=C(/C=C/c1ccccc1)Nc1ccc(S(=O)(=O)N2CCOCC2)cc1,-4.7%,nt,13.2%,nt,nt
Cc1ccc(/C=C2\SC(=S)N(CCC(=O)NNC(=O)c3ccccc3O)C2=O)cc1,?,-5.4%,2.5%,0.0%,?
CC1CCCN(CCCNC(=O)c2ccc3c(c2)N(Cc2ccc(F)cc2)C(=O)c2ccccc2S3=O)C1 (stereo unspecified),20.6µM*,-4.8%,1.7%,-16.0%,5.7%
c1ccc(NCc2nc3ccccc3n2CCOc2ccccc2)cc1,nt,?,3.3%,12.6µM*,?
CC(C)CCNC1c2ccccc2C(=O)N1Cc1ccccc1 (stereo unspecified),-4.3%,11.9%,-2.9%,13.3%,-3.6%
CCCCC(=O)Nc1ccc(C(=O)Nc2ccc(S(=O)(=O)Nc3ccc(C)cc3)cc2)cc1,0.7%,11.2µM*,-0.6%,?,12.4%
Cc1cccc(NC(=O)CCC(=O)N/N=C/c2ccc(O)cc2O)c1,6.51µM*,-0.3%,?,-42.1%,-19.6%
CCc1ccc(NC(=O)CSc2nc3nc(C)cc(C)n3n2)cc1,11.6%,1.12µM*,11.9%,36.1%,-9.7%
CCCNC(=O)OC[C@H]1O[C@H](CCO/N=C(\C)CCN2CCc3nc(-c4ccccc4)c(-c4ccccc4)cc3C2)C=C[C@@H]1Oc1ccc(OC)cc1,?,-10.5%,?,37.7%,6.51µM*
Cc1nn(-c2ccccc2)c(Cl)c1/C=N/NC(N)=O,?,10.2%,-20.9%,12.7%,?
CC(C)(C)C1CCc2c(sc(NC(=O)c3cc(C4CC4)on3)c2C#N)C1 (stereo unspecified),0.0%,?,7.0%,5.62µM*,?
N#Cc1c(NC(=O)c2ccccc2)sc2c1CCC2,10µM*,0.9%,?,-14.9%,?
SMILES,SW480 rereplic,Gal4-VP16 FLuc,MCF10A rereplic,RORg inh,ELG1 repair inh
O=C(Nc1nccs1)c1ccc2ccccc2n1,-2.4%,?,-3.7%,7.08µM*,?
COc1ccccc1C/C(N)=N/OC(=O)c1ccc2c(c1)OCO2,?,?,-7.0%,0.891µM*,9.2%
CC(=O)Nc1cc(C(=O)N2CCc3ccccc3C2)ccc1Sc1ccc(Cl)cc1,8.5%,-9.6%,23.1µM*,39.7%,-10.0%
S=c1[nH]nc(COc2ccc3ccccc3c2)o1,4.6%,3.98µM*,-7.5%,?,?
O=C(CN1C(=O)c2cccc3cccc1c23)N1CCN(c2ccc(F)cc2)CC1,?,1.3%,11.2µM*,-2.4%,?
Clc1ccccc1-c1nnc2sc(-c3ccncc3)nn12,-3.2%,3.9%,0.0%,?,?
CC(C)(C)OC(=O)CNC(=O)c1nc[nH]c1C(=O)N1CCN(c2ccccc2)CC1,-8.9%,-24.4%,5.4%,12.6µM*,?
CC(=NN=C(C)c1ccc(O)cc1)c1ccc(O)cc1,-9.7%,nt,13.9%,nt,nt
O=C(Nc1nc2n(n1)C(c1ccc(F)cc1)CC(c1ccccc1)N2)c1ccco1 (stereo unspecified),-20.8%,7.08µM*,-2.8%,3.16µM*,1.2%
COc1cc(C(=O)O/N=C(\N)c2ccccn2)cc(OC)c1OC,0.1%,25.8%,7.0%,-38.7%,?
Fc1ccc(CN2CCCN(C(=S)Nc3ccc(F)cc3)CC2)cc1,-16.8%,6.2%,?,-23.3%,?
Cc1cc(NC(=O)CSc2nnc(-c3ccco3)o2)no1,-3.3%,0.1%,-2.2%,-7.8%,nt
O=C(N/N=C/c1cccs1)c1cccc(NC(=O)c2ccccc2Cl)c1,-0.7%,14.1µM*,1.8%,?,-4.2%
Cc1ccc2cc3cc(C(=O)N(CC(=O)NC4CCCC4)c4cccc(C)c4C)sc3nc2c1,23.5%,-15.4%,0.6%,25.3%,?
Cc1cc(C)cc(NC(=O)c2ccc(Cn3nc(C)c(Cl)c3C)o2)c1,1.9%,-13.6%,?,?,20.6µM*
CN(C)CCC(O)(c1ccccc1)c1ccccc1Cl (stereo unspecified),-4.3%,nt,-1.2%,nt,nt
N#C/C(=N\Nc1ccc(Cl)cc1)C(N)=S,17.9%,6.31µM*,?,4.47µM*,9.2µM*
O=C(COC(=O)/C=C/C(=O)OCC(=O)NC12CC3CC(CC(C3)C1)C2)NC12CC3CC(CC(C3)C1)C2,18.4µM*,-10.8%,5.17µM*,-8.2%,?
CCN(CC)C(=O)CSc1nnc(-c2ccccc2)o1,?,-6.6%,5.17µM*,-12.7%,?
CC(C)c1c(O)c(-c2cc3c(c(C(C)C)c2O)CCC2C(C)(C)CCC[C@@]32C)cc2c1CCC1C(C)(C)CCC[C@@]21C (stereo partly specified),nt,2.0%,nt,0.4%,nt
CCCc1c(C(=O)N/N=C/c2sccc2C)nnn1-c1nonc1N,-3.8%,5.62µM*,?,?,14.4%
O=c1[nH]c(CN2CCN(c3ccccc3O)CC2)nc2scc(-c3ccccc3Cl)c12,-22.2%,1.4%,20.2%,-6.4%,20.6µM*
CCOC(=O)c1ccccc1OCc1cc(/C=N/NC(=O)c2ccncc2)ccc1OC,-3.5%,-1.8%,14.6%,?,?
CCNC(=S)NCc1ccc(F)cc1,-3.0%,-5.3%,-3.7%,-23.1%,1.0%
O=C(CSC1=NNC(c2ccccn2)S1)Nc1ccccc1 (stereo unspecified),16.4µM*,2.51µM*,?,1µM*,1.5%
